Most compounds without a hit are left out; they make up all but 7% or so of the library.
DRD3 agonist: activates the human D3 dopamine receptor. D3R DiscoveRx beta-arrestin cells, luminescence, 90 min. max activation, %. actives 0.58% (n = 410,000); in the data active = max activation above about 30%; also: 0% is about no effect
Target sequence (P35462 whole entry, looked up): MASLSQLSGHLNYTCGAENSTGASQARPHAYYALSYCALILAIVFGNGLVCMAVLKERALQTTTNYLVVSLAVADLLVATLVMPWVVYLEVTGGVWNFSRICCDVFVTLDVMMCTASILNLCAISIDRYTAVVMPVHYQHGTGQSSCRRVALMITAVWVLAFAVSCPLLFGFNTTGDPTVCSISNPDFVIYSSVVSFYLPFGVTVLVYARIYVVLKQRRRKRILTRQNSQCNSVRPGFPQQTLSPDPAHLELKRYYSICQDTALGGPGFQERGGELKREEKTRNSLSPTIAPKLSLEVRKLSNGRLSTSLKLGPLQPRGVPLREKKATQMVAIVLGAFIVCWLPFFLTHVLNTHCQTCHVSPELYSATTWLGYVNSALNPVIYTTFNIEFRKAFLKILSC
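Agonist mode: compounds and dopamine controls were applied to plated cells for 90 min at 37 degrees C after an overnight attachment at 1500 cells/well. Luminescent read-out followed 30 - 60 minutes at room temperature with DiscoveRx detection reagent.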
a7 integrin act: integrin-mediated muscular dystrophy alleviation activation; actives 0.064% (n = 350,000); Potency, µM (top dose mostly 38.3 µM), without a hit: at the top dose activation, usual class: activators; alpha7betagal myoblasts, beta-gal FDG fluorescence, 48 h;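 also: potency is read from the fitted curve at half-maximal effect; 100% = response of the positive control SU9516; nearly all actives have a fitted effect of over 60% in size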
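alpha7betagal+/- myoblasts (passage 13, 250/well) treated 48 h at 37C with compounds at 1:260 dilution of DMSO stock. Lysed, then beta-galactosidase activity read as FDG fluorescence (ex 480/em 540) after 30 min, with pre-read for autofluorescence.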
DRD3 antagonist: D3 dopamine receptor (human) antagonism; P35462; D3R cells, DiscoveRx beta-arrestin luminescence, antagonist mode; hits give low values; max response, negative = inhibition, %; actives 2.5% (n = 360,000); in the data active = max response below about -50%; inconclusive = no clear call, values can overlap the other calls; also: % is scaled to controls: 0 for no effect and ±100 for the full control effect
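Cells expressing the human receptor were seeded at 1500 cells/well, incubated overnight at 37 degrees C in 5% CO2, then exposed to library compounds with dopamine controls for 90 minutes at 37 degrees C before luminescent detection.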
ATXN2 expr inh: reduces ATXN2 reporter expression in HEK-293 cells. Potency, µM (highest dose often 57 µM), without a hit: top-dose activity change, negative = inhibition, hits mostly inhibitors. HEK-293 ATXN2-luciferase reporter, luminescence, 24 h. actives 0.72% (n = 360,000); also: potency is read from the fitted curve at half-maximal effect; % is scaled to controls: 0 for no effect and ±100 for the full control effect; nearly all actives have a fitted effect of over 55% in size
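qHTS (up to 57 uM final) was run with 24 h compound exposure of reporter cells at 37 °C. Each well was multiplexed: SteadyGlo luminescence measured ATXN2-luciferase expression after a fluorogenic Gly-Phe-AFC viability readout (25 uM final).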
ATXN viability: reduces viability in counter-screen for ATXN expression inhibitors. S2 cells (HEK-293 line with an ATXN2-luciferase reporter) viability, CellTiter-Fluor protease fluorescence, 24 h. Potency, µM (doses to about 56.7 µM), actives largely listed as cytotoxic. actives 0.49% (n = 400,000). AID 651635; also: potency is read from the fitted curve at half-maximal effect; nearly all actives have a fitted effect of over 40% in size
IL-1B inflam inh: blocks inflammasome-driven IL-1 beta release; THP-1 LPS/ATP IL-1B secretion, AlphaLISA, 16 h; hits give low values; activity change, % at 57.5 µM; actives 4.7% (n = 360,000); AID 743279; in the data active = activity change below about -50%; inconclusive = mostly about -30% to -49%; also: % is scaled to controls: 0 for no effect and ±100 for the full control effect
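Secreted IL-1B measured by AlphaLISA bead assay after 16 h compound exposure of THP-1 cells; compounds (final up to 57.5 uM) added 1 h before LPS (250 ng/mL) and ATP (1.25 mM) stimulation; lower signal means less secretion.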
Starred values were filed as active, the others as inactive. Unless noted, calls follow the shape of the dose curve; as a rule, active = well fitted curve in the direction sought with a large enough effect; inconclusive = small, poorly fitted or top-dose-only effect, or another doubt; inactive = no such curve, though single readings can be large; an effect the other way counts as inactive or inconclusive.

O=C(CSc1nnc(-c2ccccc2)o1)NC1CCCCC1 was read as DRD3 agonist -1, a7 integrin act 20%, DRD3 antagonist 2, ATXN2 expr inh 10%, ATXN viability inactive and IL-1B inflam inh -6.
CCCCC(=O)NC(c1cccc([N+](=O)[O-])c1)c1c(OC(C)=O)ccc2ccccc12 (centres undefined) was read as DRD3 agonist 2, a7 integrin act -26%, DRD3 antagonist -9, ATXN2 expr inh inconclusive, ATXN viability inconclusive and IL-1B inflam inh -17.
`O=C(NC1CCN(Cc2ccccc2)CC1)c1cccc(S(=O)(=O)Nc2ccc(Br)cc2)c1` gave DRD3 agonist -31, a7 integrin act -35%, DRD3 antagonist -57*, ATXN2 expr inh -17%, ATXN viability inconclusive and IL-1B inflam inh inconclusive.
CCOc1ccc(NC(=O)Cn2sc3nc(C)cc(C)c3c2=O)cc1 was read as DRD3 agonist 0, a7 integrin act 6%, DRD3 antagonist 0, ATXN2 expr inh -14%, ATXN viability inactive and IL-1B inflam inh -89*.
`O=[N+]([O-])c1ccc(CNc2cccc(F)c2)s1` gave DRD3 agonist 1, a7 integrin act 0%, DRD3 antagonist -16, ATXN2 expr inh -23%, ATXN viability inactive and IL-1B inflam inh -52*.
Screening Cn1nnnc1SCCCNCc1ccc(-c2cccc(Cl)c2)o1 returned DRD3 agonist -18, ATXN2 expr inh 4% and ATXN viability inactive.
Screening COc1cc(C(=O)N/N=C/c2ccc(OC)c(CN3CCN(c4ccc(F)cc4)CC3)c2)ccc1O returned DRD3 agonist -13, a7 integrin act 23%, DRD3 antagonist -75*, ATXN viability inactive and IL-1B inflam inh -7.
`Cc1ccc(Oc2nc(CN3CCOCC3)nc3sc4c(c23)CCC(C)C4)cc1` (centres undefined) gave DRD3 agonist -13, a7 integrin act -46%, DRD3 antagonist 6, ATXN2 expr inh -6%, ATXN viability inactive and IL-1B inflam inh -57*.
For CCc1cnc2c(c1SCC(=O)NCc1ccc(C)cc1)c(=O)n(C)c(=O)n2C the results were DRD3 agonist -2, ATXN2 expr inh 12% and ATXN viability inactive.
Screening Cc1nnc(NC(=O)c2sc3ccccc3c2Cl)s1 returned DRD3 agonist -10, a7 integrin act 36%, DRD3 antagonist -73*, ATXN2 expr inh inconclusive, ATXN viability inactive and IL-1B inflam inh 0.
`CCOC(=O)C1CCN(Cc2ccc(OC)c(OCc3ccccc3)c2)CC1` gave DRD3 agonist -18, a7 integrin act -33%, DRD3 antagonist -65*, ATXN2 expr inh -24%, ATXN viability inactive and IL-1B inflam inh 5.
Screening O=C(N/N=C/c1ccccn1)c1cc(-c2ccc(Br)cc2)nc2ccccc12 returned DRD3 agonist -52, a7 integrin act -31%, DRD3 antagonist -95*, ATXN2 expr inh inconclusive, ATXN viability inconclusive and IL-1B inflam inh -96*.
CN(C(=O)c1cccc(Cl)c1)C1CCCN(Cc2ccccc2F)C1 (centres undefined) was read as DRD3 agonist -8, a7 integrin act 10%, DRD3 antagonist -14, ATXN2 expr inh -3%, ATXN viability inconclusive and IL-1B inflam inh 0.
`CCOc1ccc(-c2noc([C@@H]3O[C@H](CO)[C@@H](O)[C@H]3O)n2)cc1` gave DRD3 agonist 4, DRD3 antagonist -17, ATXN2 expr inh 23%, ATXN viability inactive and IL-1B inflam inh -58*.
`CCc1nc2ccccc2n1Cc1ccc(OC)c(OC)c1` gave DRD3 agonist -2, a7 integrin act 15%, DRD3 antagonist -7, ATXN2 expr inh -2%, ATXN viability inactive and IL-1B inflam inh 24.
For CCc1ccc(OCC(O)CN2CCCC2)cc1 (centres undefined) the results were DRD3 agonist -5, a7 integrin act 2%, DRD3 antagonist 14, ATXN2 expr inh -1%, ATXN viability inactive and IL-1B inflam inh 4.
For CC(=O)c1ccc(N2CCN(CC(=O)NCc3ccccc3)CC2)cc1 the results were DRD3 agonist -4, a7 integrin act 7%, DRD3 antagonist -7, ATXN viability inactive and IL-1B inflam inh -5.
